The values that follow come from PubChem BioAssay (NCATS).

Where “and” joins values, the source holds several entries; their conditions need not be identical. Equal entries are not always repeated. Records with an inconclusive call do not appear. Calls of active or inactive are those of the source. The call rests on the fitted dose curve; in most records, active means well fitted cell-killing curve with a large enough effect; inconclusive means small, poorly fitted or top-dose-only effect; inactive means no such curve, though single readings can be large or run the other way.
Potency means the concentration at half of the fitted maximal effect.

This test in a line: qHTS of pediatric cancer cell lines to identify multiple opportunities for drug repurposing: Primary screen for SK-N-MC cells (AID 1347093). The settings on record: SK-N-MC viability, CellTiter-Glo luminescence, 48 h; series mostly up to 46 µM; activity change, negative = cytotoxic: at the top concentration. The source says:
Drug repurposing or repositioning has been offered as a strategy for drug development in oncology programs. This approach has special potential for childhood cancers and other rare or orphan diseases, where the expected return on new drug development has been a disincentive to pharmaceuticals.
In this project we exploit the poly-pharmacology of drugs to discover new indications via phenotypic screening of a panel of 19 well-characterized cell lines derived from solid tumors seen in children and adolescents. The goal is to identify approved drugs with previously unrecognized anticancer properties that has the potential to reveal new mechanisms and biological processes involved in carcinogenesis or drug resistance. We employed a titration-based paradigm (quantitative high-throughput screening or qHTS), where all compounds were tested at multiple concentrations for their effect on cell viability. Concentration-response curves (CRCs) were derived directly from the primary screen, and both potency and efficacy values were used to identify compounds with robust bioactivity profiles. We screened the NIH Chemical Genomics Center (NCGC) Pharmaceutical Collection (NPC) and Mechanism Interrogation Plate (MIPE) small molecule collections of approved and investigational compounds against these cell lines; and measured metabolically active cells after 48 hours of compound treatment as a proxy for cell viability.
Assay Submitter: Nathalia J. Martinez, National Center for Advancing Translational Sciences, National Institutes of Health, Rockville, MD, USA; email: natalia.martinez@nih.gov
[1] Shen, M et al. Quantitative high-throughput phenotypic screening of pediatric cancer cell lines identifies multiple opportunities for drug repurposing. Oncotarget 2017 Dec 19;9(4):4758-4772. PMID 29435139.
The cells were obtained from University of North Carolina (UNC), Pediatric Preclinical Testing Program (PPT), and Coriell Institute (CI).
qHTS cell viability assay:
Cells were assayed in growth media at a density of 500-1,000 cells/well. Five microliters of cells were dispensed into 1,536-well, white, solid-bottom, TC-treated plates (Greiner Bio One) using a multidrop dispenser and incubated at 37 degrees C, 5% CO2, under a humidified atmosphere for 5 hours. Twenty-three nanoliters of compounds and controls (neutral control DMSO or positive control bortezomib at final concentration of 2.3 µM) were subsequently transferred by Kalypsys pintool. For primary screens, the MIPE collection was tested at 11-point dilutions (final concentrations range from 0.78 nM to 46 µM) and the NPC collection at 8-point dilutions (final concentrations range from 0.59nM to 46 µM). Compounds tested in follow-up screens were assayed at 11-point dilutions. Cells were incubated for 48 hours, followed by addition of 3 uL of CellTiter-Glo (Promega). After a 15 min incubation at room temperature, samples were analyzed for luminescence intensity using a ViewLux High-throughput CCD imager equipped with clear filters.
(qHTS replaces the single test concentration by a dilution series.)
Take `CCCCc1oc2ccccc2c1C(=O)c1cc(I)c(OCCN(CC)CC)c(I)c1`: the Potency is 1.18 µM (active) and 13.3 µM (active). Turning to `CC1(C)O[C@H]2CC(=O)OC[C@]23[C@H]2CC[C@@]4(C)[C@H](c5ccoc5)OC(=O)[C@H]5O[C@]54[C@]2(C)C(=O)C[C@@H]13`, the Potency result was “inactive”. Regarding `C[C@H]1c2cccc(O)c2C(O)=C2C(=O)[C@]3(O)C(O)=C(C(N)=O)C(=O)[C@@H](N(C)C)[C@@H]3[C@@H](O)[C@@H]21`, the Potency result was “inactive”.

As to `Fc1ccc([C@@H]2CCNC[C@H]2COc2ccc3c(c2)OCO3)cc1`, the Potency entry was “inactive”. On the same count and under the same terms, to `CN(C)CCCN1c2ccccc2CCc2ccc(Cl)cc21` belongs 332 nM (active) and 23.7 µM (active); to `CC(C)NCC(O)c1ccc(O)c(O)c1` (stereo not given), 0.935 µM (active). With `CN(C)C(=O)C(CCN1CCC(O)(c2ccc(Cl)cc2)CC1)(c1ccccc1)c1ccccc1`, the Potency is 18.7 µM (active). With `CCOC(=O)Nc1ccc(NCc2ccc(F)cc2)nc1N`, the “activity change, negative = cytotoxic” value was -25.2% (inactive).

Regarding `CN1CCN(CCCN2c3ccccc3Sc3ccc(Cl)cc32)CC1`, the Potency is 0.0418 µM (active). For the compound `CC(C)NCC(O)COc1ccc(CCOCC2CC2)cc1` (stereo not given), the Potency result was “inactive”. With `COc1nc(C)nc(Cl)c1NC1=NCCN1`, the Potency entry is “inactive”.

With `O=C(Nc1ccc([N+](=O)[O-])cc1Cl)c1cc(Cl)ccc1O`, the Potency was 1.3 µM (active) and 833 nM (active). As to `CC(C)(C)C(=O)Oc1ccc(S(=O)(=O)Nc2ccccc2C(=O)NCC(=O)O)cc1`, the “activity change, negative = cytotoxic” value is 2.01% (inactive). Regarding `CC[C@@]1(O)C(=O)OCc2c1cc1n(c2=O)Cc2cc3c(CN(C)C)c(O)ccc3nc2-1`, the Potency is 6.7 nM (active) and 23.5 nM (active). On to `NCCc1cnc[nH]1`, for which the Potency result was “inactive”. Still for that read-out and setting: to `N[C@@H](Cc1c[nH]c2ccc(O)cc12)C(=O)O` belongs “inactive”. For the compound `COc1ccccc1N1CCN(CC(O)COc2cccc3ccccc23)CC1` (stereo not given), the “activity change, negative = cytotoxic” value is 30.6% (inactive). On to `CC(COc1ccccc1)N(CCCl)Cc1ccccc1` (stereo not given), for which the “activity change, negative = cytotoxic” value was 1.68% (inactive). In the case of `CCOC(=O)c1ncn2c1CN(C)C(=O)c1cc(F)ccc1-2`, the “activity change, negative = cytotoxic” value is 5.49% (inactive). With `Cc1cnc(C(=O)NCCc2ccc(S(=O)(=O)NC(=O)NC3CCCCC3)cc2)cn1`, the “activity change, negative = cytotoxic” value is -1.38% (inactive).

In the case of `CN1CCC(=C2c3ccccc3CC(=O)c3sccc32)CC1`, the Potency is 6.62 µM (active).

As for `COc1cc2nc(N(C)CCCNC(=O)C3CCCO3)nc(N)c2cc1OC` (stereo not given), the Potency result was “inactive”. `COc1cc2nc(N3CCN(C(=O)C4COc5ccccc5O4)CC3)nc(N)c2cc1OC` (stereo not given): the Potency is 29.6 µM (active).

Take `O=c1c(-c2ccc(O)cc2)coc2cc(O)cc(O)c12`: the “activity change, negative = cytotoxic” value was -16.4% (inactive). With `CN1CCN(C2=Nc3cc(Cl)ccc3Nc3ccccc32)CC1`, the Potency entry was “inactive”. On the same count and under the same terms, in the case of `Clc1ccc(C(c2ccccc2Cl)C(Cl)Cl)cc1` (stereo not given) it was 16.6 µM (active). The same measure, in the same setting: to `COc1cc2nc(N3CCN(C(=O)c4ccco4)CC3)nc(N)c2cc1OC` belongs 11.8 µM (active). `OCCN(CCO)c1nc(N2CCCCC2)c2nc(N(CCO)CCO)nc(N3CCCCC3)c2n1`: the Potency was 23.5 µM (active). Still for that read-out and setting: to `CC[N+](CC)(CC)CCOc1cccc(OCC[N+](CC)(CC)CC)c1OCC[N+](CC)(CC)CC` belongs “inactive”; to `Nc1ccn([C@H]2CC[C@@H](CO)O2)c(=O)n1`, 18.7 µM (active) and 21.1 µM (active); to `NS(=O)(=O)c1cc2c(cc1Cl)NCNS2(=O)=O`, “inactive”. Consider `CC1COc2c(N3CCN(C)CC3)c(F)cc3c(=O)c(C(=O)O)cn1c23` (stereo not given), for which the “activity change, negative = cytotoxic” value is 66.2% (inactive). As to `NC(=O)OCC(COC(N)=O)c1ccccc1`, the Potency entry is “inactive”. In the case of `Clc1ccc2c(c1)C(N1CCNCC1)=Nc1ccccc1O2`, the “activity change, negative = cytotoxic” value is -14.5% (inactive). In the case of `COc1cc2c(c(OC)c1OC)-c1ccc(OC)c(=O)cc1[C@@H](NC(C)=O)CC2`, the Potency is 4.2 nM (active) and 1 nM (active). Consider `CCC1(C)CC(=O)NC1=O` (stereo not given), for which the Potency result is “inactive”.

For the compound `O=C1N(c2ccccc2)c2ccccc2C1(Cc1ccncc1)Cc1ccncc1`, the “activity change, negative = cytotoxic” value was -29.7% (inactive). Take `O=C(c1ccc(F)cc1)C1CCN(CCn2c(=O)[nH]c3ccccc3c2=O)CC1`: the Potency entry was “inactive”. `CCc1cccc2c3c([nH]c12)C(CC)(CC(=O)O)OCC3` (stereo not given): the “activity change, negative = cytotoxic” value was -0.287% (inactive). As for `O=c1c(O)c(-c2ccc(O)c(O)c2)oc2cc(O)cc(O)c12`, the Potency is 8.33 µM (active).
